PINK1 modulator – modulators of PINK1 expression. Potency, µM (highest dose often 76.6 µM), for the others: top-dose activation (PINK1 increase), hits mostly activators. AID 624263. 410,000 compounds, 0.2% hits. PINK1 immunofluorescence, high-content cytometry, 24 h; active means well fitted activation curve with a large enough effect; inconclusive means small, poorly fitted or top-dose-only effect; cell line not stated here; further: % of control where 0% means no effect; nearly all actives have a fitted effect of over 65% in size
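A stable cell line was treated with compounds at 5 concentrations for 24 hours, with CCCP as control. PINK1 levels and mitochondrial localization were measured by immunofluorescence with mitochondrial, cell and nuclear markers after fixation, read by laser-scanning cytometry.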
Epigenetic derep – epigenetic control regulation, reporter derepression. murine LDR cells, GFP reporter derepression, 30 h. Potency, µM (titrated, usually from 53.9 µM), inactives show top-dose GFP activation, actives largely listed as activators. 280,000 compounds, 0.2% hits. AID 1865; further: % of control where 0% means no effect; nearly all actives have a fitted effect of over 60% in size
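Murine LDR cells bearing a silenced CMV-driven GFP reporter were exposed to compound for 30 h at 37 C. After PBS washes, GFP-positive cells (20-120 um objects) counted by laser-scanning microplate cytometry.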
ClpP mod – qHTS Assay for Activators of ClpP; purified B. subtilis ClpP, FRET peptide cleavage, 20 min; Potency, µM (titrated, usually from 57.5 µM), without a hit: at the highest dose activity change, negative = active; 340,000 compounds, 1.9% hits; AID 651965, 2013; active means well fitted falling curve with a large enough effect; inconclusive means small, poorly fitted or top-dose-only effect; inactive means no such curve, though single readings can be large or run the other way; further: the source files actives as falling curves though it sought activators and does not explain the sign; nearly all actives have a fitted effect of over 65% in size
Target sequence (P80244 whole entry, looked up): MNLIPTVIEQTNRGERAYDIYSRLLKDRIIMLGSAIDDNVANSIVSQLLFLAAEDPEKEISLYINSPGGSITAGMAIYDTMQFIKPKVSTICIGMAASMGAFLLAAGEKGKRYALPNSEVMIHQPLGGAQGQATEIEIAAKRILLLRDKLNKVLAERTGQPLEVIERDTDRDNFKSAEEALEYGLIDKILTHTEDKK
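ClpP 10 microg/mL final, pH 8 Tris/KCl buffer with BSA, glycerol, Tween-20; compound pinned in; FRET-FV substrate; RT 20 min; Ex320/Em430; ΔFRET vs ADEP 5.8 microM, DMSO, no enzyme.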
Sfp inh – blocks B. subtilis Sfp PPTase activity | 310,000 compounds, 3.5% hits | AID 1490 | Biochemical Sfp PPTase activity, qHTS | Q9F4F7 | Potency, µM, for the others: largest response in the series, negative = inhibition, actives largely listed as inhibitors;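 further: the enzyme is Sfp with the accession as filed and its product quenches rhodamine fluorescence; 0% = enzyme reaction without inhibitor and -100% = no enzyme wells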
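Buffer: 50 mM Hepes-Na pH 7.6, 10 mM MgCl2, 0.01% Nonidet P-40, 0.01% BSA. Enzyme 15 nM, pre-exposed to compound 15 min; substrates then added and fluorescence change tracked over 30 min.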
RORgamma inh – ROR gamma (mouse) transcription inhibition | P51450 | Drosophila S2 Gal4-RORgamma UAS-luciferase reporter, 20 h | Potency, µM (top dose mostly 53.6 µM), without a hit: top-dose activity change, negative = inhibition, actives largely listed as inhibitors | 310,000 compounds, 5.4% hits | AID 2551; further: on the % scale 0 is the no-effect control and ±100 the full control effect; nearly all actives have a fitted effect of over 60% in size
Target sequence (P51450 whole entry, looked up, the tested form may be a part): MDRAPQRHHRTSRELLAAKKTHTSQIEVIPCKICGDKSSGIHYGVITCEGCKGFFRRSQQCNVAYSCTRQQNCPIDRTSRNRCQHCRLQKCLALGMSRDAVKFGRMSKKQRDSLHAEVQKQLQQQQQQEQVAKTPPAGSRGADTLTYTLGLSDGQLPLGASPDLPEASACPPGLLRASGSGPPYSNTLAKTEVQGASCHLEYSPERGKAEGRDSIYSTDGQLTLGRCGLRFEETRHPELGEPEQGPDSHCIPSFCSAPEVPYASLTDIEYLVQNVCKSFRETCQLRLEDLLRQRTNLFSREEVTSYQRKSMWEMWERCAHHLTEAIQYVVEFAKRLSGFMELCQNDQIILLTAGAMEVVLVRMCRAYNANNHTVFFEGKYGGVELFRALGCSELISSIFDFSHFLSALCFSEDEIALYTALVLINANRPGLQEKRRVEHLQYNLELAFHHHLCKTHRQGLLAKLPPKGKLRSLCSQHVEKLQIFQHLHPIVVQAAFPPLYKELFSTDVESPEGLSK
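Stable Schneider cell line, Gal4 DNA-binding domain fused to ROR gamma, UAS-luciferase. Cmpd 1 hr RT → CuSO4 700 uM final → 20 hr RT → luciferase reagent 10 min → luminescence.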
Gal4-VP16 FLuc – Gal4-VP16 reporter inhibition counter-screen | Drosophila S2 Gal4-VP16 UAS-luciferase, luminescence, 20 h | Potency, µM (titrated, usually from 53.6 µM), inactives show at the highest dose activity, negative = inhibition, actives largely listed as inhibitors | 310,000 compounds, 3.5% hits;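 further: Gal4-VP16 expression switched on by copper sulfate through the metallothionein promoter; on the % scale 0 is the no-effect control and ±100 the full control effect; nearly all actives have a fitted effect of over 50% in size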
Numbers without * were called inactive; ? = inconclusive; . = no result shown; ! = a repeat was not active; [ ] = another dose, or the depositor's remark. Compounds with a hit are over-represented: about 8.1% of the library has one in this group of screens. Unless noted, the call rests on the fitted dose curve; in most records, active means well fitted curve in the direction sought with a large enough effect; inconclusive means small, poorly fitted or top-dose-only effect, or another doubt; inactive means no such curve, though single readings can be large; an effect the other way counts as inactive or inconclusive. Potency means the concentration at half of the fitted maximal effect.

SMILES	PINK1 modulator	Epigenetic derep	ClpP mod	Sfp inh	RORgamma inh	Gal4-VP16 FLuc
Cc1cccc(OCC(=O)OCc2cc(=O)n3nc(C4CC4)sc3n2)c1	1.4%	1.5%	-9.1%	.	.	.
O=[N+]([O-])c1cc(F)c2cccnc2c1O	0.5%	?	1.4%	?	1.26µM*	3.16µM*
Cc1nc(Oc2ccccc2C)c2oc3ccccc3c2n1	5.2%	-1.3%	1.2%	.	.	.
Nc1cccc(-n2nncc2-c2ccc(Cl)cc2)c1	.	-7.4%	.	7.4%	-1.4%	-13.3%
COc1ccc(-c2nn(-c3ccccc3)cc2/C=N/Nc2ccc3ccccc3n2)cc1OC	5.6%	1.3%	1.2%	-1.3%	1.78µM*	5.01µM*
COc1cccc(NC(=O)c2sc(-n3nc(C)c(Cc4ccccc4Cl)c3C)nc2C)c1	0.5%	-3.2%	1.5%	.	.	.
COc1ccc(-c2cc(C)no2)cc1S(=O)(=O)Nc1cccc(C(F)(F)F)c1	0.5%	-1.3%	1.2%	.	.	.
CC(C)C[C@H](NC(=O)c1nc[nH]c1C(=O)NCc1ccccc1)C(=O)OCc1ccccc1	9.8%	0.1%	-3.6%	26.7%	4.47µM*	11.2µM*
CCn1c2ccc(C)cc2c2n[nH]c(=S)nc21	-0.6%	.	-8.0%	-8.7%	-42.1%[1.91 µM]	3.16µM*
C=CCCC/C=C(/C)C(OCc1ccc(OC)cc1)C(CC/C=C(\C)C(N)=O)OC (stereo not drawn)	.	0.0%[10.1 µM]	.	10.7%	-8.9%[10 µM]	-11.2%[10 µM]
N/C(=N\OC(=O)c1ccccc1Cl)c1ccccn1	5.1%[38.3 µM]	1.3%	-0.8%	16.4%	6.31µM*	14.1µM*
COC(=O)c1c(S(N)(=O)=O)c2ccccc2n1C	1.2%	3.8%	28.2µM*	9.8%	8.0%	-3.9%
O=C(Cn1c(-c2cccs2)cc2cc(Cl)ccc21)N1CCN(c2ccccc2)CC1	2.6%	-1.2%	25.1µM*	.	.	.
CC(C)n1c(=S)[nH]c2ccccc2c1=O	-0.7%[38.3 µM]	-0.7%	-0.7%	-11.9%	?	3.98µM*
Fc1cc(Br)ccc1NC(=S)NCCc1ccccc1	.	1.1%	1.1%	-5.8%	7.94µM*	?
O=C(N/N=C/c1cn(-c2ccccc2)nc1-c1ccc(F)cc1)c1ccc2c(c1)OCO2	1.3%	0.8%	?	5.0%	2.24µM*	?
CN(C)C(=O)CCC(=O)NCC1Cc2cccc(-c3ccccc3C(F)(F)F)c2O1 (stereo not drawn)	0.1%	.	.	.	.	.
CN1CCN(C(c2ccccc2)c2sc3nc(-c4ccco4)nn3c2O)CC1 (stereo not drawn)	0.3%	0.7%	1.1%	.	.	.
COc1ccc(-c2nn(-c3ccccc3)cc2/C=N/Nc2cccc(C(=O)O)c2)cc1	2.8%	3.6%	0.7%	7.3%	?	-3.3%
FC(F)(F)c1nc2ccccc2nc1N/N=C\c1ccccc1	4.6%	1.0%	1.1%	19.4%	3.55µM*	12.6µM*
CCCS(=O)(=O)NCc1c(C)ncc2c1CCN(C(=O)/C=C/c1ccc(F)cc1F)C2	1.1%	.	.	.	.	.
CCCCc1cc(=O)oc2cc(OS(C)(=O)=O)ccc12	0.3%	-2.2%	1.2%	0.4%	?	9.2%
COC(=O)C1=C(C)N(C)C(=S)NC1c1ccc(OC)cc1OC (stereo not drawn)	-0.7%	-2.3%	0.5%	18.3%	15.8µM*	?
CCOC(=O)Cc1csc(NC(=S)NC(=O)c2cc(OC)cc(OC)c2)n1	2.0%	2.6%	1.2%	11.9%	?	?
O=C(NC(=S)Nc1ccc(F)c(Cl)c1)C1CC1	3.7%	.	-1.2%	4.2%	5.62µM*	7.08µM*
SMILES	PINK1 modulator	Epigenetic derep	ClpP mod	Sfp inh	RORgamma inh	Gal4-VP16 FLuc
N#CCCn1cc(C(=O)Nc2ccc([N+](=O)[O-])cc2)c(-c2cc3ccccc3o2)n1	-0.8%	-1.0%	-9.0%	0.3%	?	-12.6%
N[C@H](C(=O)O)c1cc(O)cc(O)c1	.	-1.2%	.	44.7µM*!	1.6%	4.8%
CCCCCN1C(C(=O)c2ccccc2)=C(NC(=O)c2ccc(C)cc2)c2ccccc2S1(=O)=O	1.0%	-1.0%	-2.5%	.	.	.
CCOC(=O)Cc1csc(NC(=S)NC(=O)c2ccccc2)n1	-1.3%	1.1%	-1.0%	15.8µM*	?	-93.6%
CO/N=C1/[C@H]2O[C@@H]2[C@@H](O)[C@H]2[C@H]1CCn1c(=O)n(-c3ccccc3)c(=O)n12	.	0.0%[10.1 µM]	.	10.4%	23.5%[10 µM]	8.3%[10 µM]
COc1ccc(-c2nnc(C3CCN(S(=O)(=O)c4cccc(Cl)c4)CC3)o2)cc1	-0.3%	?	-6.0%	.	.	.
CC(=O)c1cccc(NC(=S)Nc2ccn(Cc3cccc4ccccc34)n2)c1	0.9%	-2.6%	.	15.1%	2.82µM*	5.01µM*
O=C(O)c1cncc(Br)c1	0.5%	0.0%	.	14.1%	10.8%	1.4%
CCn1c(C)nc2cc(C(=O)OC(C(F)(F)C(F)F)C(F)(F)C(F)F)ccc21	1.4%	1.7%	1.1%	19.5%	7.08µM*	7.08µM*
COC(=O)c1sccc1NC(=S)N1CCC(C(N)=O)CC1	0.6%	2.7%	-0.3%	79.4µM*	5.0%	7.1%
CN(C)CCN(C)C(=O)c1ccc(-n2c(=O)c(=O)[nH]c3ccccc32)cc1	.	-3.9%	.	.	.	.
COc1cc(C2C3C(=O)N(c4ccccc4)C(=O)C3ON2c2ccccc2)cc(OC)c1OC (stereo not drawn)	1.9%	-3.2%	1.4%	14.3%	8.7%	-0.3%
C=CCc1cccc(C2NC(C(=O)O)CCC2C)c1 (stereo not drawn)	.	5.7%[10.1 µM]	.	4.5%	-5.9%[10 µM]	-5.6%[10 µM]
CN(C)c1ccc(/C=C/c2ccnc3c(Cl)cccc23)cc1	.	.	-1.5%	.	.	.
Cc1ccc2cc(NC(=O)c3ccc(C(C)(C)C)cc3)ccc2n1	-0.8%	.	-1.3%	79.4µM*	-0.9%	6.6%
S=C1NCN(Cc2ccco2)CN1CCc1ccccc1	3.5%	-0.3%	0.7%	8.4%	2.24µM*	11.2µM*
CCC(C)NC(=O)c1ccc(-n2c(=S)[nH]c3ccccc3c2=O)cc1 (stereo not drawn)	0.8%	0.4%	-1.0%	2.3%	13.0%	-3.8%
CNC(=S)NNC(=O)c1cn(C)nc1C	3.3%	-0.6%	.	79.4µM*	20.4%	18.7%
Cc1ccc(S(=O)(=O)NC(=NC(C)C)c2ccccc2)cc1	1.0%	-0.2%	0.6%	3.3%	16.3%	-1.5%
